Cycloheximide cs = counter-screen for Shiga toxin inhibitors: cycloheximide protein synthesis inhibition; AID 2314; max response, %; cell reporter, cycloheximide protein synthesis inhibition counterscreen; 300,000 compounds, 12% hits; in the data active means max response mostly above about 13%, no sharp cut-off; inactive means mostly below about 14%; further: read at 38.3 µM for the half of the compounds with a filed dose; 0% is about no effect
Pf growth 96h = P. falciparum growth inhibition at 96 hour, primary screen for plastid delayed-death inhibitors | P. falciparum luciferase reporter growth, 96 h | Potency, µM (top dose mostly 28.7 µM), inactives show at the highest dose activity change, negative = inhibition, hits mostly inhibitors | 320,000 compounds, 6.9% hits | AID 504834; further: potency means the concentration at half of the fitted maximal effect; on the % scale 0 is the no-effect control and ±100 the full control effect
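96 h incubation, 37 C, 5% CO2, of luciferase-reporter P. falciparum-infected RBCs (2% hematocrit, 0.05% parasitemia final) with test compounds; endpoint luminescence.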
HCMV inh = human cytomegalovirus inhibition; HFF cells, HCMV-luciferase reporter, 72 h; hits give low values; activity change, negative = inhibition, % at 57.5 µM; 410,000 compounds, 4.5% hits; AID 1259415; in the data active means activity change below about -60%; inconclusive means no clear call, values can overlap the other calls; inactive means above about -39%; further: on the % scale 0 is the no-effect control and ±100 the full control effect
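Human foreskin fibroblasts infected with luciferase-reporter HCMV at MOI 1 PFU/cell, compounds at two doses. Luciferase measured 72 h post infection; normalized to buffer-only basal and Salinomycin (10uM) controls.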
Pf growth 48h = P. falciparum growth inhibition at 48 hours (one generation) | P. falciparum luciferase growth in erythrocytes, 48 h | Potency, µM (series often up to 28.7 µM), for inactives: at the top dose activity change, negative = inhibition, most hits filed as inhibitors | 310,000 compounds, 5.9% hits | AID 504832; further: potency means the concentration at half of the fitted maximal effect; on the % scale 0 is the no-effect control and ±100 the full control effect
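Luciferase-expressing P. falciparum in infected erythrocytes (2% hematocrit, 0.1% parasitemia final) in RPMI 1640/0.5% Albumax were exposed to compound for 48 hours at 37 C, 5% CO2; growth read as luminescence.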
Shiga toxin inh = inhibitors of Shiga toxin in Vero cells; Vero cells, Shiga toxin protein synthesis inhibition reporter; 290,000 compounds, 9.2% hits; inhibition, % at 38.7 µM; AID 2315; in the data active means inhibition mostly above about 28%, no sharp cut-off; inactive means mostly below about 43%; further: 0% is about no effect
HCV inh = blocks hepatitis C virus; Huh7.5.1 HCVcc-Cre infection, luciferase reporter, 44 h; Potency, µM (top dose mostly 41.8 µM), for the others: at the highest dose activity change, negative = inhibition, hits mostly inhibitors; 340,000 compounds, 3.4% hits; further: potency means the concentration at half of the fitted maximal effect; on the % scale 0 is the no-effect control and ±100 the full control effect
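Reporter virus HCVcc-Cre (~0.5 moi) infects cells exposed to compound; seeding density 1,000 cells/well with 4 h settling beforehand. Luminescence, 15 sec read, taken 44 h post-infection following a 15 min RT substrate incubation.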
* = called active by the depositor; ? = inconclusive; · = no result shown; + = active, no number; ! = a repeat was not active; [ ] = remark or other dose. Sampled rows, rich in hits. Any-hit rate of the full collection: about 21%. Unless noted, the call rests on the fitted dose curve; in most records, active means well fitted inhibition curve with a large enough effect; inconclusive means small, poorly fitted or top-dose-only effect, or another doubt; inactive means no such curve, though single readings can be large or run the other way.

SMILES	Cycloheximide cs	Pf growth 96h	HCMV inh	Pf growth 48h	Shiga toxin inh	HCV inh
CC1(C)CC(=O)c2cc(NC(=O)c3ccccc3)c(=O)oc2C1	27.0*	-23.7%	1.2	26.7%	54.8*	12.8%
Cc1cc(/C=C(\C#N)C(=O)O)c(C)n1C1CC1	1.4	5.2%	36.3	2.6%	-8.0	-2.1%
COc1ccc(CNC(=O)C2CCN(S(=O)(=O)c3ccc4c(c3)NC(=O)C(C)S4)CC2)cc1 (centres undefined)	-1.9	?	0.3	?	17.8	?
Cc1ccccc1C(=O)c1c[nH]c(C(=O)NCCc2ccccn2)c1	12.4	9.28µM*	17.3	11.7µM*	13.0	-7.9%
CC(=O)C1=C(C)NC(=O)NC1c1ccc(Cl)cc1 (centres undefined)	-0.9	?	-14.1	2.0%	-7.9	14.1%
Cc1cccc(N2CCN(C(=O)c3ccc4c(=O)[nH]c5c(C(=O)NC6CCCC6)sc(=S)n5c4c3)CC2)c1C	·	·	-9.1	·	·	·
CCCN1CCC(=O)N(CCSc2ccc(C)cc2)CC1	37.6*	52.1%	69.4	76.1%	53.3*	-5.0%
CC1=C(C(=O)Nc2ccccc2)C(c2ccccc2[N+](=O)[O-])NC(=O)N1 (centres undefined)	16.7*	?	-36.2	46.7%	37.2	10.0%
CN1CCN(c2nc(-c3ccccn3)nc3ccccc23)CC1	4.7	5.86µM*	-16.3	·	18.2	-12.8%
C=CCNc1nc(NCC)nc(N2CCOCC2)n1	2.7	?	103.8	6.8%	-19.4	-18.9%
CC1CCCCN1C(=O)Cn1nnc(-c2cccnc2)n1 (centres undefined)	1.5	·	-16.6	?	11.9	18.5%
c1ccc2sc(N3CCOCC3)nc2c1	44.2*	318.1%	22.7	89.0%	53.2	16.3%
O=C(CCN1CCCCC1)N1CCc2c([nH]c3ccccc23)C1c1cccnc1 (centres undefined)	·	·	17.8	·	·	-25.7%
CCN(CC)C(=O)c1ccc(NC(=O)c2cn(-c3ccccc3)nc2-c2ccc(OC)cc2)cc1	1.7	7.38µM*	24.3	?	-3.2	·
COc1ccc(N=Cc2c(O)c3ccccc3oc2=O)cc1	32.4*	37.9%	?	11.5%	60.6*	?
Cc1ccnc2nc(C(=O)Nc3nccs3)nn12	21.7*	·	9.9	68.8%	29.1	0.9%
COc1cc2ncnc(NCc3ccc4c(c3)OCO4)c2cc1OC	-1.1	?	-27.6	11.7µM*	-5.3	-13.8%
COc1ccc2oc(=O)c(NC(=O)C3CCCCC3)cc2c1	-3.0	13.1µM*	-21.6	71.5%	2.7	11.1%
Cc1ccccc1OCc1ccc(C(=O)N2CCOCC2)o1	-3.5	4.0%	-37.0	11.5%	24.5	-0.4%
O=C1C2CCCN2C(c2cccnc2)N1c1ccc(Cl)c(Cl)c1 (centres undefined)	-1.5	134.4%	25.8	?	-4.7	-3.7%
COC(=O)c1c(C)sc(-c2c(-c3ccc4c(c3)OCCO4)[nH]c3[nH]c(=O)[nH]c(=O)c23)c1O	·	·	-9.6	·	·	·
Cc1cc(C)c(OCC(=O)Nc2nnc(C3CC3)s2)c(C)c1	·	7.2%	-22.3	-18.8%	·	11.0%
Cc1ccc(C(=O)O)cc1NC(=S)NC(=O)c1ccc([N+](=O)[O-])c(C)c1	-4.3	?	?	-5.0%[5.75 µM]	39.9	-18.4%
COc1ccc(Br)cc1CN(C)C(=O)CNC(=O)c1ccc2ccccc2c1	-4.3	?	-14.6	-14.0%	12.6	?
Cc1ccc(C(=O)N/C(=C\c2ccc(-c3cc(Cl)ccc3Cl)o2)C(=O)NCc2cccnc2)cc1	42.0	?	-4.5	25.2%	87.7	10µM*
SMILES	Cycloheximide cs	Pf growth 96h	HCMV inh	Pf growth 48h	Shiga toxin inh	HCV inh
C=CCNc1nc(Nc2ccc([N+](=O)[O-])cc2)nc(N2CCCC2)n1	26.4*	?	-33.4	-23.6%	-10.9	?
CN(C)CCCN(Cc1cc2cc3c(cc2[nH]c1=O)OCO3)C(=S)Nc1ccccc1	14.1	?	41.4	?	30.5*	?
Cc1c(C(=O)N2CCC(C)CC2)c(S(=O)(=O)NCc2ccccc2)c(C)n1C	·	·	9.6	·	·	·
CCC(C)NC(=O)CCc1c(C)nc2c(c(C)nn2-c2ccc(C)cc2)c1C (centres undefined)	·	·	-4.0	·	·	·
COCCNC(=O)C1(C(F)(F)F)C/C(=C\CCO)CCCO1 (centres undefined)	-3.4	·	·	·	-10.3	·
CSc1nnc(CCCCCNC(=O)OC(C)(C)C)o1	8.3	-4.8%	14.2	10.2%	16.3	19.3%
CCOC(=O)CSc1nc2ccsc2c(=O)[nH]1	-0.3	0.2%	-15.4	25.3%	-1.7	-2.5%
COc1ccc(-c2nc(-c3ccc(C(=O)O)cc3)no2)cc1	·	·	78.3	·	·	·
COC(=O)C1=C(c2ccc(C(C)=O)cc2)C[C@@H]2CC[C@H]1N2C(=O)NCc1ccc2c(c1)OCO2	·	3.29µM*	-8.8	11.7µM*	·	8.0%
COc1ccccc1/C=C/C(=O)N1CCC(c2ccccc2)C1 (centres undefined)	52.5*	79.7%	88.8	89.3%	71.3*	4.5%
N#CC(=Cc1ccncc1)c1ccccc1	·	·	-28.0	·	·	?
Cc1ccnc2nc(C(=O)Nc3ccc4c(c3)OCO4)nn12	27.1*	-1.2%	49.6	·	74.8*	1.6%
CC(C)C(NS(=O)(=O)c1ccccc1)C(=O)N1CCCC1 (centres undefined)	-2.5	?	57.9	3.1%	-3.8	6.3%
NS(=O)(=O)c1ccc(N/C=C\C(=O)c2ccc(F)cc2)cc1	29.3*	?	90.5	213.6%	64.5*	-7.6%
Cc1ccc(OCCn2cnc3ccccc3c2=O)c([N+](=O)[O-])c1	49.6*	?	132.7	100.1%	51.9*	25.5%
CC(C)c1nc(N2CCOCC2)c(C#N)c2c1CCCC2	-4.4	·	?	-22.9%	-9.6	7.08µM*
CCN(c1ccccc1)S(=O)(=O)c1ccc(N2CCN(c3ccccc3O)CC2)nc1	·	9.28µM*	6.9	6.57µM*	·	?
Cc1cccc(N(C(=O)c2snc(C(N)=O)c2N)C(C(=O)NCC2CCCO2)c2ccc(N(C)C)cc2)c1C (centres undefined)	-3.9	7.38µM*	51.9	?	12.3	-1.0%
CC(C)n1cnc(S(=O)(=O)N2CCCC(C(=O)NCc3ccccc3Cl)C2)c1 (centres undefined)	·	·	-36.0	·	·	·
COc1ccccc1N1CCN(C(=O)C2CCCN(S(=O)(=O)c3ccc4c(c3)CCCN4C(C)=O)C2)CC1 (centres undefined)	2.1	39.0%	-88.6*!	?	-18.4	10µM*
Cc1ccc2c(c1)C(c1ccccc1)N(C(=O)Cc1ccc(F)cc1)CC(=O)N2 (centres undefined)	·	·	-11.2	·	·	·
COc1ccc(-c2nn(-c3ccccc3)cc2C(=O)Nc2cccc(S(=O)(=O)NC3=NCCC3)c2)cc1	·	·	-11.1	·	·	11.2µM*

Assay outcomes as filed in PubChem.
